The whole screen tested about 16,000 compounds, of which about 4,000 (25%) were called active. About 26% were inconclusive and are not listed. The list is a sample of the results. Unmarked numbers belong to inactive results. The call rests on the fitted dose curve; in most records, active means well fitted curve in the direction sought with a large enough effect; inconclusive means small, poorly fitted or top-dose-only effect, or effect the other way; inactive means no such curve, though single readings can be large or run the other way.
target: Cytochrome P450 2C9 (Homo sapiens) (UniProt P11712); assay: Cytochrome panel assay with activity outcomes; details: recombinant CYP, pro-luciferin dealkylation, luminescence, p450-cyp2c9; series mostly up to 57.1 µM; activity, negative = inhibition: at the top concentration
On the % scale 0 is the no-effect control and ±100 the full control effect.

Sequence of Cytochrome P450 2C9 (Homo sapiens) (P11712 whole entry, looked up): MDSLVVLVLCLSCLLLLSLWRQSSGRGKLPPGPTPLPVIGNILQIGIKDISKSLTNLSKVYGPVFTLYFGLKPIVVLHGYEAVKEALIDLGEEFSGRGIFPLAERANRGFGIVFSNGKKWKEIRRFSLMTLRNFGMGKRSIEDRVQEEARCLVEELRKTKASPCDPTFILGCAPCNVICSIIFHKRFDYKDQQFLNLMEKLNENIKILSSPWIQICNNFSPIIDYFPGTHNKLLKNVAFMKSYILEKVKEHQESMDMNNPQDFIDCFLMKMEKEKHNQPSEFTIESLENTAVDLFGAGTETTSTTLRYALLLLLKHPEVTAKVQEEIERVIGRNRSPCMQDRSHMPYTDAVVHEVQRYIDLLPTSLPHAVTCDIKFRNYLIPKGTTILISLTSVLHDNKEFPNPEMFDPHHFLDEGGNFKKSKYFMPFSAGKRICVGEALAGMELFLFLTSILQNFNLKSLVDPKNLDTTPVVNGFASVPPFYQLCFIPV

Row | SMILES | activity, negative = inhibition | AC50
1 | CN(CCO)c1cc(Sc2nc3ccccc3s2)c2nonc2c1[N+](=O)[O-] | – | 3.55 µM (active)
2 | COCCCNC(=O)CCC(=O)Nc1ccc2nc(N3CCOCC3)cc(C)c2c1 | -26.7% | –
3 | CC(C)C(C(=O)O)N1C(=O)/C(=C/C=C/c2ccco2)SC1=S (centres undefined) | – | 6.31 µM (active)
4 | CCOC(=O)N1CCN(C(=O)c2ccc(Cl)c(S(=O)(=O)N3CCOCC3)c2)CC1 | -23.4% | –
5 | O=C(O)Cc1cccnc1 | 12.8% [at 11.4 µM] | –
6 | O=C(N/C(=C\c1cccnc1)C(=O)N1CCOCC1)c1cccc(Br)c1 | -30.3% | –
7 | Cc1nc(N/N=C/c2ccccc2)nc(N(C)c2ccccc2)c1[N+](=O)[O-] | -27.2% | –
8 | COC(=O)C/C=C\[C@@H](C)[C@@H]1C=C[C@H](OC(C)=O)[C@H](COC(C)=O)O1 | 14.8% [at 11.4 µM] | –
9 | Nc1ccn([C@@H]2O[C@H](COC(=O)C34CC5CC(CC(C5)C3)C4)[C@@H](O)[C@@H]2O)c(=O)n1 | -0.936% [at 11.4 µM] | –
10 | COc1cccc(Cn2c(=O)c(-c3cccs3)nc3cncnc32)c1 | – | 2.51 µM (active)
11 | CC(=O)c1cc(C)ccc1OC(=O)CCN1C(=O)C2C3c4ccccc4C(c4ccccc43)C2C1=O (centres undefined) | -22.5% | –
12 | O=C(O)c1ccc(C(=O)Nc2cccc3ccccc23)c(C(=O)O)c1 | -2.72% [at 11.4 µM] | –
13 | NC(=NCCC[C@H](N)C(=O)O)NO | 14.3% | –
14 | Cc1cnc(CNc2nc(-c3ccc(C(=O)N(C)C)cc3)nc3ccccc23)cn1 | 6.85% [at 2.29 µM] | –
15 | c1ccc(Oc2cc(-c3ccccc3)ncn2)cc1 | – | 20 µM (active)
16 | COC(=O)c1cccc(NC(=O)CCCOc2ccccc2)c1 | – | 3.16 µM (active)
17 | O=C(CCCCn1c(=S)[nH]c2ccsc2c1=O)NCc1ccco1 | – | 2.24 µM (active)
18 | COC(=O)N1CCC2(CCCN(Cc3ccc(C#N)cc3)C2)CC1 | – | 12.6 µM (active)
19 | Cc1nc2cnc(N3CCOCC3)nc2n(C)c1=O | -21.1% | –
20 | CS(=O)(=O)N1CCC2(CCN(C(=O)Nc3cccc(F)c3)CC2)CC1 | -4.47% | –
21 | O=C(c1cccc(F)c1)N1CCC2(CCCN(C(c3ccccc3)c3ccccc3)C2)CC1 | – | 3.16 µM (active)
22 | Cc1noc(C)c1-c1nccc(Nc2ccc(F)cc2)n1 | 25.8% [at 2.29 µM] | –
23 | O=C(O)CCC(=O)c1ccc(Cl)cc1 | 18.6% [at 11.4 µM] | –
24 | COc1ccccc1-c1cncnc1-n1ccnc1 | -14.3% [at 2.29 µM] | –
25 | CCC(=O)N[C@@H]1Cc2ccccc2[C@@H](c2ccccc2)C1 | -3.11% | –

Row | SMILES | activity, negative = inhibition | AC50
26 | Cc1nc2ccccc2nc1-c1ccc(N=[N+]([O-])c2ccc(-c3nc4ccccc4nc3C)cc2)cc1 | -2.63% [at 11.4 µM] | –
27 | Oc1oc(-c2ccccc2)nc1C=Nc1ccccc1 | – | 8.91 µM (active)
28 | O=c1c(-c2ccc(Cl)cc2)nc2cncnc2n1Cc1ccccc1Cl | -22.7% | –
29 | Clc1ccccc1-c1nc(-c2ccccc2)n[nH]1 | – | 28.2 µM (active)
30 | COCCCNCC(=O)c1c(N)n(Cc2ccccc2)c(=O)n(C)c1=O | -17.7% | –
31 | O=C(c1ccco1)N1CCN(C(=O)c2nn3cccnc3c2Cl)CC1 | -8.31% | –
32 | O=[N+]([O-])c1cc(F)c(N2CCOCC2)cc1N1CCCCC1 | – | 7.08 µM (active)
33 | COC(=O)CNC(=O)/C=C/c1ccc(OC)cc1 | -10.7% | –
34 | CC(C)CO[C@H](c1ccc2c(c1)OCO2)[C@H](C)Br | – | 2 µM (active)
35 | c1ccc2c(CC3=NCCN3)cccc2c1 | -5.9% [at 25.6 µM] | –
36 | CC1(C)CCC=[N+]1[O-] | 11.1% | –
37 | COc1ccc(-n2c(=O)c(-c3ccc(F)cc3)nc3cncnc32)cc1 | 10.2% | –
38 | N#CCCn1c(=O)c(-c2ccccc2)nc2cnc(Nc3ccccc3)nc21 | 16.4% | –
39 | O=C(Nc1cccc(NC(=O)N2CCN(c3ccccc3)CC2)c1)N1CCN(c2ccccc2)CC1 | – | 7.94 µM (active)
40 | Cc1ccc(-c2nnc(C)c(N3CC(C)OC(C)C3)n2)cc1 (centres undefined) | – | 17.8 µM (active)
41 | CCCCNc1nc(SC)nc2nc[nH]c12 | -18.3% [at 11.4 µM] | –
42 | CCCn1c(CC)nc([N+](=O)[O-])c1S(=O)(=O)c1ccccc1 | 5.38% | –
43 | CC1CCN(C(=O)Nc2ccc3nsnc3c2)CC1 | – | 15.8 µM (active)
44 | Cc1cc(NC(=O)Nc2ccc(N(C)C)cc2)c2cc(F)cc(F)c2n1 | – | 6.31 µM (active)
45 | CCn1ncc(/C=C/C(=O)NCc2cn(C)nc2C)c1C | 24.1% | –
46 | CC(C)(C)NS(=O)(=O)c1ccc(NC(=O)NC2CCCCC2)cc1 | – | 20 µM (active)
47 | COc1cccc(Cn2c(=O)cnc3cnc(Nc4cccc(OC)c4)nc32)c1 | – | 2 µM (active)
48 | COc1cc(C)ccc1OCCOc1cc(C)ccc1Cl | – | 0.794 µM (active)
49 | CO[C@H]1C=CO[C@]2(C)Oc3c(C)c(O)c4c(O)c(c5c(c4c3C2=O)NC2(CCN(CC(C)C)CC2)N=5)=NC(=O)C(C)=CC=C[C@@H](C)[C@@H](O)[C@@H](C)[C@@H](O)[C@@H](C)[C@@H](OC(C)=O)[C@@H]1C | 5.75% [at 25.6 µM] | –
